Data from the supplement of paper PMC10849652.
Of roughly 7,900 targets only a part is listed; those with a hit were picked by preference. About 0.6% of all pairs of compound and target were hits. Unmarked numbers belong to inactive results.

Key:
Assay in all cases: log2 fold change, soluble protein after heating vs DMSO (PISA); higher = thermal stabilisation; K562 cells, 10 uM, 30 min; active = over 0.2 and 3.5 SD of the protein, either way, in both replicates (recomputed)
[1] = compound: CC[C@@H]1C(=O)N(C)c2cnc(Nc3ccc(C(=O)NC4CCN(C)CC4)cc3OC)nc2N1C1CCCC1
In short: (§1)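 For each measurement, 10 μM compound was applied for 30 min to K562 cells at 2×10^6 cells/mL. Aliquots were heated for 3 min across 48°C-58°C, pooled, and extracted in PBS with 0.5% NP-40 at 4°C; the supernatant after 21,000xg for 90 min was soluble protein. This was quantified by TMTpro 16plex LC-MS/MS with channel sums equalised, and thermal stability was reported relative to control samples from duplicates, on a log2 fold-change scale.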

volasertib = compound: CC[C@@H]1C(=O)N(C)c2cnc(Nc3ccc(C(=O)N[C@H]4CC[C@H](N5CCN(CC6CC6)CC5)CC4)cc3OC)nc2N1C(C)C [volasertib]
In short: as §1

[2] = compound: CC[C@H](C)N1C=C(C2=C(C=C(C=C21)C3=CN=C(C=C3)N4CCNCC4)C(=O)NCC5=C(C=C(NC5=O)C)C)C
In short: as §1

epoxomicin = compound: CC[C@H](C)[C@@H](C(=O)N[C@@H]([C@@H](C)O)C(=O)N[C@@H](CC(C)C)C(=O)[C@]1(CO1)C)NC(=O)[C@H]([C@@H](C)CC)N(C)C(=O)C [epoxomicin]
In short: as §1

[3] = compound: CCn1c(C(=O)N(C2CC2)C2CC2)cc2c3c(ncn3C)c(Nc3cc(C)n(C)n3)nc21
In short: as §1

[4] = compound: CCn1cc(-c2ccnc3[nH]c(-c4cccc(CN(C)C)c4)cc23)c(-c2ccc(NC(=O)N(C)C)cc2)n1
In short: as §1

[5] = compound: CN(C)CC(=O)Nc1ccc2[nH]c(=O)c3ccccc3c2c1
In short: as §1

rosiglitazone = compound: CN(CCOC1=CC=C(C=C1)C[C@H]2C(=O)NC(=O)S2)C3=CC=CC=N3 (racemic) [rosiglitazone]
In short: as §1

[6] = compound: CN1C2=C(C3=C1C(=O)N(N=C3)CC4=CC(=CC=C4)N)SC(=C2)S(=O)C
In short: as §1

[7] = compound: CN1CCC(CNc2ccc3ncc(-c4cccc(OC(F)(F)F)c4)n3n2)CC1
In short: as §1

saracatinib = compound: CN1CCN(CCOc2cc(OC3CCOCC3)c3c(Nc4c(Cl)ccc5c4OCO5)ncnc3c2)CC1 [saracatinib]
In short: as §1

sotrastaurin = compound: CN1CCN(c2nc(C3=C(c4c[nH]c5ccccc45)C(=O)NC3=O)c3ccccc3n2)CC1 [sotrastaurin]
In short: as §1

alvocidib = compound: CN1CC[C@H](c2c(O)cc(O)c3c(=O)cc(-c4ccccc4Cl)oc23)[C@H](O)C1 [alvocidib]
In short: as §1

Tubastatin A = compound: CN1CCc2c(c3ccccc3n2Cc2ccc(C(=O)NO)cc2)C1 [Tubastatin A]
In short: as §1

[8] = compound: CNC(=O)C1=CC=CC=C1NC2=NC(=NC=C2Cl)NC3=C(C=C(C=C3)N4CCOCC4)OC
In short: as §1

defactinib = compound: CNC(=O)c1ccc(Nc2ncc(C(F)(F)F)c(NCc3nccnc3N(C)S(C)(=O)=O)n2)cc1 [defactinib]
In short: as §1

rucaparib = compound: CNCc1ccc(-c2[nH]c3cc(F)cc4c3c2CCNC4=O)cc1 [rucaparib]
In short: as §1

[9] = compound: CNc1nc(-c2ccc3c(N)n[nH]c3c2)cc(N2C[C@@H](C(=O)NC3CCCCC3)CC[C@H]2C)n1
In short: as §1

encorafenib = compound: COC(=O)N[C@@H](C)CNc1nccc(-c2cn(C(C)C)nc2-c2cc(Cl)cc(NS(C)(=O)=O)c2F)n1 [encorafenib]
In short: as §1

[10] = compound: COC(=O)[C@H](CCSC)NC(=O)C1=C(C=C(C=C1)NC[C@H](CS)N)C2=CC=CC=C2
In short: as §1

Sequence of UniProt Q9NP58 (Q9NP58 whole entry, looked up): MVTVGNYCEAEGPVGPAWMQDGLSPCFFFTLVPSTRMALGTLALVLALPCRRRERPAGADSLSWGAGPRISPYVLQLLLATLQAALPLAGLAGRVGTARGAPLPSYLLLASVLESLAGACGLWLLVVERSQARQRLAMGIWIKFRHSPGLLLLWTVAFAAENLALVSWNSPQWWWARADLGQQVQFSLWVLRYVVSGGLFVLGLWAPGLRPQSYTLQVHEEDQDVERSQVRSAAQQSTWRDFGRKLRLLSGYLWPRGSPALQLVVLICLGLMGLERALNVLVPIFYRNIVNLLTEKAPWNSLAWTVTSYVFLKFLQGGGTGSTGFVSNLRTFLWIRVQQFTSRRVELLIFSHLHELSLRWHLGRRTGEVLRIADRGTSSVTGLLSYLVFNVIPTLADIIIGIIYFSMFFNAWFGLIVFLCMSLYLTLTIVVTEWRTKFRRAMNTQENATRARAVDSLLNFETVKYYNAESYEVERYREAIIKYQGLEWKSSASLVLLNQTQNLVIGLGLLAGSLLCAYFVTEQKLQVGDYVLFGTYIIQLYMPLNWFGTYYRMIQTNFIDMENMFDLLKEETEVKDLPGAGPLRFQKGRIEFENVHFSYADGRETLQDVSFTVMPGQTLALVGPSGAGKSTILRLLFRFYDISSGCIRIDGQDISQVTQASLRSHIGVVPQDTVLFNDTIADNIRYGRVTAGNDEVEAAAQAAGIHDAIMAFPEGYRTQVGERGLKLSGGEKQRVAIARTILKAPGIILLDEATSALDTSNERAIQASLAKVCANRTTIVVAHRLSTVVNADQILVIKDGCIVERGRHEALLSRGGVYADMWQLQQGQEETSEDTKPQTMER
Sequence of UniProt Q16186 (Q16186 whole entry, looked up): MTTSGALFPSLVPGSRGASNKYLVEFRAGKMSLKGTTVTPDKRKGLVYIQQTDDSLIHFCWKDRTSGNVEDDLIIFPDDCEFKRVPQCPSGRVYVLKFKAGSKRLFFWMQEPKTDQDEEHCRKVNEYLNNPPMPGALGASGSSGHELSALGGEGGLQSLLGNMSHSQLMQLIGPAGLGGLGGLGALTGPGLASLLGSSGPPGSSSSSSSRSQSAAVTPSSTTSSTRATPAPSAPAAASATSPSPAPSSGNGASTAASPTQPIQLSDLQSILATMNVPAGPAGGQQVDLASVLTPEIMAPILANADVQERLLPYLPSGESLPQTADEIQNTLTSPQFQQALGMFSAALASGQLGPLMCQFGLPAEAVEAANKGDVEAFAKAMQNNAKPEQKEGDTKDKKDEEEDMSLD
Sequence of UniProt P42025 (P42025 whole entry, looked up): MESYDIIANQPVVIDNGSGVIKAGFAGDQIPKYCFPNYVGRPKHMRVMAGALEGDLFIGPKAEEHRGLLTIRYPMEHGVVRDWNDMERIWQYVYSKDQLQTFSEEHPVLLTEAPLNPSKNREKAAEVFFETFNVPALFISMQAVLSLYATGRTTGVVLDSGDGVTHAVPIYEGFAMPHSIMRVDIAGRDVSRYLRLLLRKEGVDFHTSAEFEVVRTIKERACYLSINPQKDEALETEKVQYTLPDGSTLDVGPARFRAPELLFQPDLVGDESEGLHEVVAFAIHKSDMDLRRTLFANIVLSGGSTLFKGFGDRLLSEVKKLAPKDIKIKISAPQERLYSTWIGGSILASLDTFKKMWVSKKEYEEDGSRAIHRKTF
Sequence of UniProt P15056 (P15056 whole entry, looked up): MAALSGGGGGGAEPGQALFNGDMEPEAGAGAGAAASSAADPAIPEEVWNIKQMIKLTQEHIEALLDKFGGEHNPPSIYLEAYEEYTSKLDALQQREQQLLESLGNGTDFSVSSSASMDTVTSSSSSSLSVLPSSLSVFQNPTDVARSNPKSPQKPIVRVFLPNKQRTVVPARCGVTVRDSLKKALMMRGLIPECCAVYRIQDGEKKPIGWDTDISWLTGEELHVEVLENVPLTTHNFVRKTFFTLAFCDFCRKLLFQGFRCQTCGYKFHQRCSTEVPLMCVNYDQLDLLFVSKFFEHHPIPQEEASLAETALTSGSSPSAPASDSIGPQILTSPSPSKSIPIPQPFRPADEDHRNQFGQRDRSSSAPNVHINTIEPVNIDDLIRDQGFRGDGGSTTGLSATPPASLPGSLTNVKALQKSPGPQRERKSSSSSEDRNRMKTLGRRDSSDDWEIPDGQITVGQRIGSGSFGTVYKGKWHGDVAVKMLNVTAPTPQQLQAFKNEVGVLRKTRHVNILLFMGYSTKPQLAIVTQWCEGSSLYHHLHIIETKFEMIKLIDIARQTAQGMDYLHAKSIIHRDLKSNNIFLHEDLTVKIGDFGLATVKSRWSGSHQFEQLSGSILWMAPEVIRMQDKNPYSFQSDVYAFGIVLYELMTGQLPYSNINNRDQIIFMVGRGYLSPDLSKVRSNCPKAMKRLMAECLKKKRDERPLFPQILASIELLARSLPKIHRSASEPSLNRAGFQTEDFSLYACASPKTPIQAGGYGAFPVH
Sequence of UniProt Q9Y6D6 (Q9Y6D6 whole entry, looked up): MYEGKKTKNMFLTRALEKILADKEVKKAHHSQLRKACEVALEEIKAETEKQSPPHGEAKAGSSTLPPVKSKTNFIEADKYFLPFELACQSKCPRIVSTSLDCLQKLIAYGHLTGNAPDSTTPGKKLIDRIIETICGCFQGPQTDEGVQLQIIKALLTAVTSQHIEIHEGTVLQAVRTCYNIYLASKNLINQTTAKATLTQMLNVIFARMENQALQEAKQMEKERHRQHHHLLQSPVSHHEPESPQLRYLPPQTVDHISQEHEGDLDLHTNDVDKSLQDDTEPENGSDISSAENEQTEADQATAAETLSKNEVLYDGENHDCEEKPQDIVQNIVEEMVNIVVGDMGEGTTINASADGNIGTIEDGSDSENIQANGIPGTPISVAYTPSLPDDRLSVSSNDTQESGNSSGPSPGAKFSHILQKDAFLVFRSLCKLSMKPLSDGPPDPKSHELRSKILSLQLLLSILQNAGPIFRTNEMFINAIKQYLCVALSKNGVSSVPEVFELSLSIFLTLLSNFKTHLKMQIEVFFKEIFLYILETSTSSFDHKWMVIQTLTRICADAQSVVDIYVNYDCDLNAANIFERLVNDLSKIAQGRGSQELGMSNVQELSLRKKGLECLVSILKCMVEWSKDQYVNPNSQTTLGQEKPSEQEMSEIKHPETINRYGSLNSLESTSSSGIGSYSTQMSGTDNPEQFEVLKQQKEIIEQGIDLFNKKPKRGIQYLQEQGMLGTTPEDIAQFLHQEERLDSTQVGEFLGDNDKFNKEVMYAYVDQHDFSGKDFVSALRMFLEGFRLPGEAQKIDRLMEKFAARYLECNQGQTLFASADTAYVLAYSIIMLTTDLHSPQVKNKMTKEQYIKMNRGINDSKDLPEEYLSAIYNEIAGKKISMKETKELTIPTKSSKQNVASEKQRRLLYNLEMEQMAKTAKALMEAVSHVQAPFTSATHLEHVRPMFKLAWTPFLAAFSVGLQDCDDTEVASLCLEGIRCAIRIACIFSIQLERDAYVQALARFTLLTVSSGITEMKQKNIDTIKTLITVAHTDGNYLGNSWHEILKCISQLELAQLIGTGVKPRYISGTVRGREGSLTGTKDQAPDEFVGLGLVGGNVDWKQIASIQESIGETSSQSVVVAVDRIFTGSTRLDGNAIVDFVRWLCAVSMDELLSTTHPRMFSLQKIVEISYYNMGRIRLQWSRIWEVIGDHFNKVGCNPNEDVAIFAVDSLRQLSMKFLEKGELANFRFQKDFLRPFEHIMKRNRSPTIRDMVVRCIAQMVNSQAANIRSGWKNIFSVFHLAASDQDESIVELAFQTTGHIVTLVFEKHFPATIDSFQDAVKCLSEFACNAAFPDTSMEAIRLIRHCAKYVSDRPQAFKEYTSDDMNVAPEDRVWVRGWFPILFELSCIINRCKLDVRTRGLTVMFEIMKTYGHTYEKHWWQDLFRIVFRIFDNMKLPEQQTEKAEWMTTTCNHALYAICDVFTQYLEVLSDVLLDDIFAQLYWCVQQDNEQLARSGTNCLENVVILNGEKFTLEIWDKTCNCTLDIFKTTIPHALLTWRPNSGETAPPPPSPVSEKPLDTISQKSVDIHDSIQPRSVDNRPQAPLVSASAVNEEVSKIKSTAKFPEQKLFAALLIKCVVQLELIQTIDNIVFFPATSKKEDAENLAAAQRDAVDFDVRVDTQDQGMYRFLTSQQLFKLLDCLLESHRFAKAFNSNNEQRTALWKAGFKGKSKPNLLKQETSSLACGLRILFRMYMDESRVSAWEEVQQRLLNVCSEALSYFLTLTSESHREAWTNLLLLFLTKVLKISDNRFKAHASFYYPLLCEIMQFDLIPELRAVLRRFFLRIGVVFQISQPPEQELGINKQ
Sequence of UniProt O14965 (O14965 whole entry, looked up): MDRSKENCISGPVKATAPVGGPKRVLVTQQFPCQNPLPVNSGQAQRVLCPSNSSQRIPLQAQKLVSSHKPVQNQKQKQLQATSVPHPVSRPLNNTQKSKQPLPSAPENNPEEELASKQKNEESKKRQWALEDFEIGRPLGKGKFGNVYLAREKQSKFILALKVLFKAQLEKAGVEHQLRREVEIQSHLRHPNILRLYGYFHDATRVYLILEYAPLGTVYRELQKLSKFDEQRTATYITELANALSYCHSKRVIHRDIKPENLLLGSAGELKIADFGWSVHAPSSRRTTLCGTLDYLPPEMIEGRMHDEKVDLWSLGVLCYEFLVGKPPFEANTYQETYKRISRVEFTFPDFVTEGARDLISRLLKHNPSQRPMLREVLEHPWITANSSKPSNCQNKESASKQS
Sequence of UniProt Q10589 (Q10589 whole entry, looked up): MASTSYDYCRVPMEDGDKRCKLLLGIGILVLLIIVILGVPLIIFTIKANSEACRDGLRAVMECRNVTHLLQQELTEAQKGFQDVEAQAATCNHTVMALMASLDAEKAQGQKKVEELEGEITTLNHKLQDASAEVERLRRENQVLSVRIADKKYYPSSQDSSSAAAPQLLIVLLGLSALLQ
Sequence of UniProt Q6QNY0 (Q6QNY0 whole entry, looked up): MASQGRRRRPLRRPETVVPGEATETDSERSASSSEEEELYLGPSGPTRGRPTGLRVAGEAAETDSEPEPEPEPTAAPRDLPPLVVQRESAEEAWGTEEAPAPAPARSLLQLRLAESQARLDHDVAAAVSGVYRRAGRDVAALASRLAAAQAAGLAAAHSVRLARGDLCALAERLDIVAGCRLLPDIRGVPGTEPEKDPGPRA

Target	log2 fold change [1]	log2 fold change (volasertib)	log2 fold change [2]	log2 fold change (epoxomicin)	log2 fold change [3]	log2 fold change [4]	log2 fold change [5]	log2 fold change (rosiglitazone)	log2 fold change [6]	log2 fold change [7]	log2 fold change (saracatinib)	log2 fold change (sotrastaurin)	log2 fold change (alvocidib)	log2 fold change (Tubastatin A)	log2 fold change [8]	log2 fold change (defactinib)	log2 fold change (rucaparib)	log2 fold change [9]	log2 fold change (encorafenib)	log2 fold change [10]
ARFGEF1 (UniProt Q9Y6D6)	-0.022	-0.248	0.01	0.033	-0.007	0.011	-0.005	0.045	-0.037	-0.046	0.037	0.039	-0.055	0.013	0.094	0.007	0.011	0.059	0.048	-0.038
BRAF (UniProt P15056)	0	-0.097	0.043	0.04	0.008	0.029	0.036	0.034	-0.039	-0.07	0.029	-0.069	-0.059	0.007	-0.02	-0.058	0.013	-0.059	0.014	-0.037
BST2 (UniProt Q10589)	0.091	0.206	-0.062	-0.025	-0.003	0.045	-0.008	-0.055	0	0.223 (active)	0.003	-0.097	-0.005	-0.055	-0.063	0.03	-0.008	-0.07	0	0.012
BCAP29 isoform 2 (UniProt Q9UHQ4)	0.022	0.085	-0.072	-0.096	0.082	-0.011	-0.008	0.045	-0.044	0.05	0.052	0.104	0.041	-0.052	0.002	0.033	-0.043	-0.016	-0.026	0.018
BUB1B isoform 3 (UniProt O60566)	-0.127	-0.66 (active)	0.056	0.02	-0.055	0.043	0.065	0.089	0.013	-0.078	-0.071	-0.113	-0.074	0.031	0.042	-0.076	0.006	-0.031	0.097	-0.029
ABCB6 (UniProt Q9NP58)	-0.131	-0.051	0.001	-0.009	0	-0.019	0.061	0.027	-0.053	-0.123	0.073	0.01	-0.064	-0.017	-0.013	-0.031	-0.034	0.003	0.055	-0.017
ADK (UniProt P55263)	0.338	0.359	-0.095	-0.011	0.097	-0.026	-0.018	-0.017	-0.085	0.184	0.158	0.26	0.305	-0.007	0.119	0.055	-0.021	-0.017	-0.044	0.002
ADRM1 (UniProt Q16186)	0.122	0.197	0.024	-0.083	0.04	-0.013	-0.006	0	0.045	0.062	-0.086	-0.091	0.042	0.18	-0.067	0.087	-0.022	0.111	0.108	0.017
ARAF (UniProt P10398)	0.053	0.311	0.129	0.013	-0.041	-0.002	0.054	0.047	-0.025	-0.132	0.037	-0.022	0.013	-0.004	-0.084	-0.023	0.01	0.023	0.177	-0.067
BLOC1S3 (UniProt Q6QNY0)	0.024	0.018	-0.04	-0.011	0.005	-0.017	0.058	0.048	-0.062	-0.01	0.049	0.034	0.015	-0.064	-0.05	-0.044	-0.047	-0.031	-0.035	0.028
AGPS (UniProt O00116)	-0.005	-0.021	0.002	0.031	0.018	-0.102	0.039	0.055	-0.09	-0.212 (active)	-0.01	0.018	-0.058	-0.011	0.032	-0.039	-0.017	0.047	0.009	-0.042
BCCIP (UniProt Q9P287)	-0.009	-0.047	-0.005	0.092	-0.04	0.033	0.019	0.042	0.047	-0.043	-0.132	0	0.065	-0.045	-0.013	0.072	0.165	0.02	0.076	-0.049
ALDH1B1 (UniProt P30837)	-0.036	0.05	-0.005	0.032	-0.05	-0.113	0.001	0.048	-0.095	0.058	-0.015	0.001	-0.093	0.014	0.002	-0.055	-0.015	0.062	0.013	-0.042
ACTR1B (UniProt P42025)	0.081	0.048	0.01	-0.008	-0.014	-0.581 (active)	0.021	-0.033	-0.089	0.306	0.012	-0.025	-0.058	-0.004	0	-0.005	-0.037	-0.012	-0.048	-0.075
BECN1 (UniProt Q14457)	0.069	-0.003	0.029	0.07	0.053	-0.107	-0.003	0.013	0.024	0.009	0.013	-0.038	-0.262	-0.065	-0.029	-0.054	-0.014	-0.013	0.001	0.018
AURKA (UniProt O14965)	0.017	0.134	-0.022	0.113	0.004	0.733 (active)	0	-0.015	0.029	0.14	-0.019	-0.02	-0.03	0.011	0.974 (active)	0.722 (active)	0.073	0.201	0.033	0.071
